In all, about 5,500 compounds went through this assay and about 2,000 (36%) were called active. Not shown: some 18% with an inconclusive outcome. No stated cut-off is given here; in the data, active means normalized growth mostly below about 0.91 (no sharp cut-off); inconclusive means no clear call, values can overlap the other calls; inactive means mostly above about 0.92. The list shows a part of the results.
Assay: chemical genetic growth profiling, strain panel (AID 1159580);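 further: tested at 20 µM; growth read once vehicle control cultures reached saturation at 30 °C; 1 = growth at the plate median or of vehicle wells; lower values mean less growth of the strain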
Conditions: growth OD

Measured: normalized growth

NC[C@H]1O[C@H](O[C@H]2C(O[C@@H]3O[C@H](CO)[C@@H](O)[C@H]3O)[C@@H](O)[C@H](N)C[C@@H]2N)[C@H](N)[C@@H](O)[C@@H]1O (some centres not stated)
inactive: S. cerevisiae deletion strains, locus YJR075W, strain HOC1, hits give low values 0.987 | S. cerevisiae deletion strains, locus YKL009W, strain mrt4, hits give low values 0.995 | S. cerevisiae deletion strains, locus YKL068W, hits give low values 0.99 | S. cerevisiae deletion strains, locus YKL085W, strain MDH1 (second series), hits give low values 1 | S. cerevisiae deletion strains, locus YKL085W, strain MDH1, hits give low values 1 | S. cerevisiae deletion strains, locus YKL160W, strain elf1, hits give low values 1.01 | S. cerevisiae deletion strains, locus YKL190W, strain CNB1, hits give low values 1.02 | S. cerevisiae deletion strains, locus YKR001C, strain vps1, hits give low values 0.976 | S. cerevisiae deletion strains, locus YKR026C, strain gcn3, hits give low values 0.982 | S. cerevisiae deletion strains, locus YKR091W, strain srl3, hits give low values 0.993 | S. cerevisiae deletion strains, locus YLL001W, strain dnm1, hits give low values 1 | S. cerevisiae deletion strains, locus YLL026W, hits give low values 0.984 | S. cerevisiae deletion strains, locus YLL041C, strain sdh2, hits give low values 0.995 | S. cerevisiae deletion strains, locus YLR027C, strain aat2, hits give low values 1 | S. cerevisiae deletion strains, locus YLR039C, strain RIC1, hits give low values 0.989 | S. cerevisiae deletion strains, locus YLR058C, strain SHM2, hits give low values 0.99 | S. cerevisiae deletion strains, locus YLR102C, strain apc9, hits give low values 0.999 | S. cerevisiae deletion strains, locus YLR113W, strain HOG1, hits give low values 1.03 | S. cerevisiae deletion strains, locus YLR221C, strain rsa3, hits give low values 1 | S. cerevisiae deletion strains, locus YLR258W, strain gsy2, hits give low values 0.995 | S. cerevisiae deletion strains, locus YLR262C, strain YPT6 (second series), hits give low values 1.01 | S. cerevisiae deletion strains, locus YLR262C, strain YPT6, hits give low values 0.997 | S. cerevisiae deletion strains, locus YLR268W, strain sec22, hits give low values 0.955 | S. cerevisiae deletion strains, locus YLR320W, strain mms22, hits give low values 0.991 | S. cerevisiae deletion strains, locus YLR330W, strain CHS5, hits give low values 0.997 | S. cerevisiae deletion strains, locus YLR342W, strain FKS1 (second series), hits give low values 1.03 | S. cerevisiae deletion strains, locus YLR342W, strain FKS1, hits give low values 1 | S. cerevisiae deletion strains, locus YLR357W, strain rsc2, hits give low values 0.967 | S. cerevisiae deletion strains, locus YLR370C, strain arc18, hits give low values 0.998 | S. cerevisiae deletion strains, locus YLR371W, strain rom2, hits give low values 0.987 | S. cerevisiae deletion strains, locus YLR384C, strain iki3, hits give low values 0.985 | S. cerevisiae deletion strains, locus YLR418C, strain cdc73, hits give low values 0.975 | S. cerevisiae deletion strains, locus YML016C, strain PPZ1, hits give low values 0.992 | S. cerevisiae deletion strains, locus YML032C, strain rad52, hits give low values 0.979 | S. cerevisiae deletion strains, locus YML120C, strain ndi1, hits give low values 1.01 | S. cerevisiae deletion strains, locus YML124C, strain tub3, hits give low values 0.993 | S. cerevisiae deletion strains, locus YMR058W, strain fet3, hits give low values 1 | S. cerevisiae deletion strains, locus YMR078C, strain ctf18, hits give low values 0.99 | S. cerevisiae deletion strains, locus YMR125W, strain sto1, hits give low values 0.963 | S. cerevisiae deletion strains, locus YMR129W, hits give low values 0.981 | S. cerevisiae deletion strains, locus YMR205C, strain PFK2, hits give low values 0.962 | S. cerevisiae deletion strains, locus YMR223W, strain ubp8, hits give low values 1.01 | S. cerevisiae deletion strains, locus YMR231W, strain pep5, hits give low values 1 | S. cerevisiae deletion strains, locus YMR263W, strain SAP30, hits give low values 0.995 | S. cerevisiae deletion strains, locus YMR307W, strain GAS1, hits give low values 0.997 | S. cerevisiae deletion strains, locus YNL067W, strain RPL9B, hits give low values 0.984 | S. cerevisiae deletion strains, locus YNL071W, strain lat1, hits give low values 1.01 | S. cerevisiae deletion strains, locus YNL128W, strain TEP1, hits give low values 0.994 | S. cerevisiae deletion strains, locus YNL153C, strain GIM3, hits give low values 0.993 | S. cerevisiae deletion strains, locus YNL183C, strain NPR1, hits give low values 0.974 | S. cerevisiae deletion strains, locus YNL209W, strain ssb2, hits give low values 1 | S. cerevisiae deletion strains, locus YNL233W, strain BNI4, hits give low values 0.981 | S. cerevisiae deletion strains, locus YNL248C, strain rpa49, hits give low values 1.01 | S. cerevisiae deletion strains, locus YNL250W, strain rad50, hits give low values 0.987 | S. cerevisiae deletion strains, locus YNL271C, strain bni1, hits give low values 0.99 | S. cerevisiae deletion strains, locus YNL298W, strain CLA4, hits give low values 0.981 | S. cerevisiae deletion strains, locus YNL307C, strain MCK1, hits give low values 0.989 | S. cerevisiae deletion strains, locus YNL322C, strain KRE1 (second series), hits give low values 0.987 | S. cerevisiae deletion strains, locus YNL322C, strain KRE1, hits give low values 1 | S. cerevisiae deletion strains, locus YNR049C, strain mso1, hits give low values 0.997 | S. cerevisiae deletion strains, locus YNR052C, strain pop2, hits give low values 0.992 | S. cerevisiae deletion strains, locus YOL006C, strain TOP1, hits give low values 0.988 | S. cerevisiae deletion strains, locus YOL012C, strain htz1 0.933 | S. cerevisiae deletion strains, locus YOL147C, strain pex11, hits give low values 0.989 | S. cerevisiae deletion strains, locus YOR001W, strain rrp6, hits give low values 1 | S. cerevisiae deletion strains, locus YOR061W, strain CKA2, hits give low values 0.997 | S. cerevisiae deletion strains, locus YOR069W, strain VPS5, hits give low values 0.988 | S. cerevisiae deletion strains, locus YOR070C, strain gyp1, hits give low values 1 | S. cerevisiae deletion strains, locus YOR080W, strain dia2, hits give low values 0.987 | S. cerevisiae deletion strains, locus YOR083W, strain WHI5, hits give low values 1.01 | S. cerevisiae deletion strains, locus YOR106W, strain vam3, hits give low values 1 | S. cerevisiae deletion strains, locus YOR136W, strain idh2, hits give low values 0.995 | S. cerevisiae deletion strains, locus YOR144C, strain elg1, hits give low values 0.985 | S. cerevisiae deletion strains, locus YOR184W, strain ser1, hits give low values 0.975 | S. cerevisiae deletion strains, locus YOR231W, strain MKK1, hits give low values 0.975 | S. cerevisiae deletion strains, locus YOR265W, strain rbl2, hits give low values 0.991 | S. cerevisiae deletion strains, locus YOR270C, strain vph1, hits give low values 1.01 | S. cerevisiae deletion strains, locus YOR290C, strain snf2, hits give low values 0.957 | S. cerevisiae deletion strains, locus YOR316C, strain cot1, hits give low values 0.994 | S. cerevisiae deletion strains, locus YPL051W, strain arl3, hits give low values 1.01 | S. cerevisiae deletion strains, locus YPL055C, strain LGE1, hits give low values 1.04 | S. cerevisiae deletion strains, locus YPL078C, strain atp4, hits give low values 1.01 | S. cerevisiae deletion strains, locus YPL106C, strain sse1, hits give low values 0.951 | S. cerevisiae deletion strains, locus YPL240C, strain hsp82, hits give low values 1.01 | S. cerevisiae deletion strains, locus YPL241C, strain CIN2, hits give low values 1 | S. cerevisiae deletion strains, locus YPL256C, strain CLN2, hits give low values 0.986 | S. cerevisiae deletion strains, locus YPR119W, strain clb2, hits give low values 1 | S. cerevisiae deletion strains, locus YPR141C, strain kar3, hits give low values 0.978 | S. cerevisiae deletion strains, locus YPR163C, strain tif3, hits give low values 0.989 | S. cerevisiae deletion strains, locus YPR167C, strain met16, hits give low values 0.991 | S. cerevisiae deletion strains, strain wtn01, hits give low values 0.956 | S. cerevisiae strains, strain wild type, hits give low values 1

Reference: PubChem BioAssay AID1159580 (chemical genetic matrix, 2015)
